# Source: PubChem BioAssay (NCI)
# About 83,000 compounds went through this panel and 20% of them were active in at least one assay; those are over-represented in the sample as a whole.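 Cell lines were cultured in 96-well plates, exposed to a single compound concentration, and assessed for percent growth 48 hours later.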 A number with no mark means an inactive call. Calls of active or inactive are those of the source. Rule for the calls: active = growth percent below 10; inactive = the rest.
# Assays:
# Test in all cases: NCI-60 one-dose screen, 48 h (100 = growth as untreated, 0 = no growth, -100 = all killed)
# Conditions in all cases: 10 µM unless noted
# T-47D breast = system: T-47D breast
# BT-549 breast = system: BT-549 breast
# MDA-MB-435 melanoma = system: MDA-MB-435 melanoma
# SW-620 colon = system: SW-620 colon
# MCF7 breast = system: MCF7 breast
# HCT-116 colon = system: HCT-116 colon
# HCC-2998 colon = system: HCC-2998 colon
# KM12 colon = system: KM12 colon
Structure (SMILES),growth (T-47D breast),growth (BT-549 breast),growth (MDA-MB-435 melanoma),growth (SW-620 colon),growth (MCF7 breast),growth (HCT-116 colon),growth (HCC-2998 colon),growth (KM12 colon)
O=C(NCCOCCOCCNc1cccc2c1C(=O)N(C1CCCNC1=O)C2=O)c1cc2c(o1)C(=O)c1ccccc1C2=O (stereo not drawn),14.9%,-94.7% (active),-94.1% (active),-6.93% (active),-63.3% (active),0.0602% (active),-56.2% (active),-14.2% (active)
CCCCOc1nc2ccc(Cl)cc2cc1/C=C/C(=O)/C=C1/CC(c2cc3cc(Cl)ccc3nc2OCCCC)Nc2ccccc2N1 (stereo not drawn),83.5%,96.6%,104%,98.7%,74.2%,97.6%,91.5%,101%
CC(C)CCC[C@@H](C)[C@H]1CCC2C3=CCn4c(=O)ccc(=O)n4C3CC[C@@]21C (stereo partly drawn),-75.2% (active),-30.9% (active),-87.1% (active),-65.5% (active),-92.5% (active),-100% (active),-93.1% (active),-97.5% (active)
COc1ccc(-c2c(N)n[nH]c2-c2ccccc2O)cc1OC,70%,-4.52% (active),93.4%,110%,96.5%,94.9%,107%,107%
COc1c(C)cnc(CSc2nc(-c3ccc(C)cc3)cn2-c2ccc(Cl)cc2)c1C,88.1%,102%,110%,100%,102%,79.8%,106%,105%
CCO/C=N/C1=C(C#N)C(c2ccc(OC)cc2)c2c(c3ccccc3n(C)c2=O)O1 (stereo not drawn),101%,117%,107%,101%,94.8%,102%,106%,103%
CCCc1cc(=O)oc2c3c(c4c(c12)OC(C)(C)C=C4)O[C@@H](C)[C@H](C)C3=O,41.5%,68.7%,96.2%,71.6%,56.4%,35.8%,,70.4%
CC(C)(C)OC(=O)N1Cc2cc3ccccc3nc2C1CO (stereo not drawn),103%,85%,88.1%,94.5%,90.7%,98.4%,,106%
CCNCCNc1cc(-c2ccc(Cl)cc2)c(C#N)c2nc3ccccc3n12,-60% (active),-33.4% (active),-85.7% (active),-71.9% (active),-22.8% (active),,4.11% (active),27.8%
CN(C)CCCCNc1ccc(NCCCCN(C)C)c2c1C(=O)c1c(O)ccc(O)c1C2=O,97.1%,92%,92.7%,-72.6% (active),-81.6% (active),,-86% (active),-89.3% (active)
COc1ccc(C2CC(c3ccc4ccccc4c3)=NN2c2nc(O)c(C3=c4cc(Cl)ccc4=NC3=O)s2)cc1 (stereo not drawn),-79.9% (active),-26% (active),-64.6% (active),-42.4% (active),-22.4% (active),,-54.1% (active),-59.3% (active)
O=C1CSC(c2ccccc2O)N1c1nnc(Cn2cnnc2)o1 (stereo not drawn),71.2%,87.7%,97.8%,105%,54.6%,88.6%,77.5%,84.3%
NC(=Nc1ccc(N)cc1)C(N)=Nc1ccc(N)cc1,104%,64.3%,104%,99.2%,90.4%,95.9%,,108%
CC(=O)c1ccc2c(c1)CCN2,105%,106%,111%,113%,98.3%,100%,,110%
COc1ccc(C2=NC(=O)NC2c2ccc(OC)cc2)cc1 (stereo not drawn),62.5%,90.6%,9.83% (active),38.7%,29.3%,47%,,41.1%
CCOC(=O)c1c(C)nc2c(c1N)/C(=C/c1ccc(OC)cc1)C(=O)N2Cc1ccc(F)cc1,-0.0776% (active),-85.5% (active),-62.1% (active),-58.9% (active),-35.7% (active),,-83.7% (active),-59.7% (active)
Cn1ncc2c(Nc3ccc(Br)cc3)nc(Nc3ccc(Br)cc3)nc21,29.1%,62.5%,33.5%,52.7%,3.89% (active),37%,,37.1%
COC1(CC[C@@H](C)COC2OC(CO)C(O)C(O)C2O)O[C@H]2C[C@H]3[C@@H]4CC=C5C[C@@H](OC6OC(CO)C(OC7OC(C)C(O)C(O)C7O)C(O)C6OC6OC(C)C(O)C(O)C6O)CC[C@]5(C)[C@H]4CC[C@]3(C)[C@H]2[C@@H]1C (stereo partly drawn),-4.7% (active),-84.2% (active),-61.3% (active),-96.4% (active),-85.5% (active),-86.1% (active),,-82.2% (active)

Structure (SMILES),growth (T-47D breast),growth (BT-549 breast),growth (MDA-MB-435 melanoma),growth (SW-620 colon),growth (MCF7 breast),growth (HCT-116 colon),growth (HCC-2998 colon),growth (KM12 colon)
N=C(N)c1ccc(-c2ccc(-c3ccc(Cl)c(Cl)c3)o2)nc1,85.9%,94.9%,-52.1% (active),-69.8% (active),-76.8% (active),,77.8%,-15% (active)
NC(=S)N/N=C/C(=O)O,40.9%,95%,92.5%,65.7%,11.7%,,104%,99.4%
COc1ccc(-c2nc3ccccn3c2/C=C/C(=O)c2cc(OC)c(OC)c(OC)c2)cc1,26.6%,61.7%,38.6%,49.7%,18.8%,,61.1%,46.3%
COC(=O)Nc1nc2ccc(C(=O)C3CC3)cc2[nH]1,57.1%,74.9%,-63.7% (active),20.6%,4.01% (active),,-12.7% (active),-0.0812% (active)
COc1cc(/C=C/C(=O)c2ccc(Nc3nc(Nc4ccccc4)nc(Nc4ccc(Cl)cc4)n3)cc2)cc(OC)c1OC,28.3%,50.9%,58.8%,56.2%,7.84% (active),0.251% (active),,46.9%
O=C(CC12CC3CC(CC(C3)C1)C2)NCCOCCOCCNC(=O)c1cc2c(o1)C(=O)c1ccccc1C2=O,-11.8% (active),-93.7% (active),-97.7% (active),-28.4% (active),-68.4% (active),-8.18% (active),-86.9% (active),-23.9% (active)
CCOC(=O)C1C(=O)C=C(c2cnccn2)CC1c1ccc(OC)c(OC)c1 (stereo not drawn),83.5%,71.5%,106%,106%,93.1%,,99%,102%
COc1cccc(-c2cnco2)c1OCc1c(C)c(COc2c(OC)cccc2-c2cnco2)c(C)c(COc2c(OC)cccc2-c2cnco2)c1C,33.5%,39.2%,54.9%,75%,65.5%,,99.3%,64.9%
OC(COc1cccc2ccccc12)CN1CCN(c2ccccc2)CC1 (stereo not drawn),86.2%,95.3%,88.2%,102%,96.4%,86.9%,,95.3%
CC[C@]1(O)C[C@H]2CN(CCc3c([nH]c4ccccc34)[C@@](C(=O)OC)(c3cc4c(cc3OC)N(C=O)[C@H]3[C@@](O)(C(=O)OC)[C@H](OC(C)=O)[C@]5(CC)C=CCN6CC[C@]43[C@@H]65)C2)C1,54.8%,-24.2% (active),-43.7% (active),15.5%,2.44% (active),-36.7% (active),,5.78% (active)
C#CC[C@H](N)C(=O)O,102% [20 µM],106% [20 µM],102% [20 µM],103% [20 µM],91.7% [20 µM],,116% [20 µM],105% [20 µM]
O=c1[nH]c(=O)n(C2CC(O)C(CO)O2)cc1CO (stereo not drawn),87.7%,82.1%,99%,96.6%,65.4%,91.4%,,103%
N=c1ccn2c(n1)OC1C(O)C(CO)OC12 (stereo not drawn),61%,44.9%,46.8%,41.5%,14.9%,18.3%,,50.6%
C[C@]12CCC(=O)C[C@H]1CC[C@@H]1[C@@H]2CC[C@@]2(C)[C@H]1CC[C@]2(O)C(=O)CO,99.5%,105%,102%,108%,91.1%,110%,,110%
O=C1CC(c2ccc3c(c2)OCO3)Nc2cc3c(cc21)OCO3 (stereo not drawn),59.5%,32.7%,-34.6% (active),25.1%,13.9%,,17.6%,15.2%
N=C(N)c1ccc(-c2ccc(-c3ccc(Cl)cn3)s2)cc1,55.4%,82.6%,-52.6% (active),-28.3% (active),-44.4% (active),,-61.5% (active),1.88% (active)
CC1(C)CC(=O)c2c(ccc(C(=O)C[C@H](N)CO)c2N)O1,53.8%,25%,52.3%,7.48% (active),13.3%,,9.33% (active),16%
